# Measurements: the supplement of paper PMC10037445
# Values joined by “and” are separate entries in the source; they are usually repeats but may differ in a detail not shown here. Identical values can stand only once. Whole data set: some 2,900 compounds, median “NF-kB SEAP reporter activity, fold change vs agonist alone” near 0.99, cut for the highest 2% near 2.6. Only a selection was taken, and the highest values are over-represented in it overall.
# Experiments:
# RAW-Dual [1] = assay: NF-kB SEAP reporter activity, fold change vs agonist alone; cytotoxicity flag (confluency mask): cytotoxic (confluency <70% of control); higher = enhanced NF-kB activity
# How it was run: (§1)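 Reporter activity is given as fold change relative to agonist-alone wells. To measure it, 50 nL of library stock was pin-tooled onto RAW-Dual macrophages (50,000 cells/well, DMEM, 384-well plates), a PRR agonist followed 1 h later, and cells stayed at 37 °C, 5% CO2. Twenty hours on, supernatant was assayed for IRF (QuantiLuc luminescence) and NF-κB (QuantiBlue, 620 nm absorbance), and wells under 70% of agonist-control IncuCyte confluency in both mask sets were marked cytotoxic.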
# RAW-Dual [2] = assay: NF-kB SEAP reporter activity, fold change vs agonist alone; higher = enhanced NF-kB activity
# How it was run: as §1
# RAW-Dual [3] = assay: NF-kB SEAP reporter activity, fold change vs agonist alone; cytotoxicity flag (confluency mask): not cytotoxic; higher = enhanced NF-kB activity
# How it was run: as §1
# [4] = agonist: ODN 1826 (TLR9) 0.5 ug/mL
# [5] = agonist: Pam2CSK4 (TLR2/6) 0.1 ug/mL
# [6] = agonist: Pam3CSK4 (TLR2/1) 0.1 ug/mL
# [7] = library stock concentration (final ~1000-fold dilution): 10 mM, cytotoxicity flag (confluency mask): cytotoxic (confluency <70% of control), agonist: Imiquimod (TLR7) […]
# [8] = library stock concentration (final ~1000-fold dilution): 10 mM, cytotoxicity flag (confluency mask): cytotoxic (confluency <70% of control), agonist: MPLA (TLR4) […]
# [9] = library stock concentration (final ~1000-fold dilution): 10 mM, cytotoxicity flag (confluency mask): not cytotoxic, agonist: Imiquimod (TLR7) […]
# [10] = library stock concentration (final ~1000-fold dilution): 10 mM, cytotoxicity flag (confluency mask): not cytotoxic, agonist: MPLA (TLR4) […]
# [11] = library stock concentration (final ~1000-fold dilution): 10 mM water, cytotoxicity flag (confluency mask): not cytotoxic, agonist: Imiquimod (TLR7) […]
# [12] = library stock concentration (final ~1000-fold dilution): 10 mM water, cytotoxicity flag (confluency mask): not cytotoxic, agonist: MPLA (TLR4) […]
compound,measurement,setting,value
COc1ccc2cc1Oc1ccc(cc1)CC1c3cc(c(OC)cc3CCN1C)Oc1c(O)c(OC)cc3c1C(C2)N(C)CC3 (stereo not drawn) (library stock concentration (final ~1000-fold dilution): 10 mM),NF-kB SEAP reporter activity,RAW-Dual [1]; agonist: LPS (TLR4) 0.1 ug/mL,1.81
same,NF-kB SEAP reporter activity,RAW-Dual [1]; [4],0.241
same,NF-kB SEAP reporter activity,RAW-Dual [1]; [5],2.15
same,NF-kB SEAP reporter activity,RAW-Dual [1]; [6],1.31
COc1ccc2cc1Oc1ccc(cc1)CC1c3cc(c(OC)cc3CCN1C)Oc1c(O)c(OC)cc3c1C(C2)N(C)CC3 (stereo not drawn),NF-kB SEAP reporter activity,RAW-Dual [2]; [7],0.618
same,NF-kB SEAP reporter activity,RAW-Dual [2]; [8],2.39
O=C1C(CCC(O)c2ccc(F)cc2)C(c2ccc(O)cc2)N1c1ccc(F)cc1 (stereo not drawn) (library stock concentration (final ~1000-fold dilution): 10 mM),NF-kB SEAP reporter activity,RAW-Dual [3]; agonist: LPS (TLR4) 0.1 ug/mL,1.42
same,NF-kB SEAP reporter activity,RAW-Dual [3]; [4],0.665
same,NF-kB SEAP reporter activity,RAW-Dual [3]; [5],0.889
same,NF-kB SEAP reporter activity,RAW-Dual [3]; [6],0.589
O=C1C(CCC(O)c2ccc(F)cc2)C(c2ccc(O)cc2)N1c1ccc(F)cc1 (stereo not drawn),NF-kB SEAP reporter activity,RAW-Dual [2]; [9],0.952
same,NF-kB SEAP reporter activity,RAW-Dual [2]; [10],1.38
CC1(C)SC2CC(=O)N2C1C(=O)OCOC(=O)C1N2C(=O)C(NC(=O)C(N)c3ccccc3)C2S(=O)(=O)C1(C)C.Cc1ccc(S(=O)(=O)O)cc1 (stereo not drawn) (library stock concentration (final ~1000-fold dilution): 10 mM),NF-kB SEAP reporter activity,RAW-Dual [3]; agonist: LPS (TLR4) 0.1 ug/mL,1.26
same,NF-kB SEAP reporter activity,RAW-Dual [3]; [4],0.797
same,NF-kB SEAP reporter activity,RAW-Dual [3]; [5],1.02
same,NF-kB SEAP reporter activity,RAW-Dual [3]; [6],0.873
CC1(C)SC2CC(=O)N2C1C(=O)OCOC(=O)C1N2C(=O)C(NC(=O)C(N)c3ccccc3)C2S(=O)(=O)C1(C)C.Cc1ccc(S(=O)(=O)O)cc1 (stereo not drawn),NF-kB SEAP reporter activity,RAW-Dual [2]; [10],1.02
CN1C(CC(=O)c2ccccc2)CCCC1CC(O)c1ccccc1.Cl (stereo not drawn),NF-kB SEAP reporter activity,RAW-Dual [2]; [9],0.779
same,NF-kB SEAP reporter activity,RAW-Dual [2]; [10],0.909
CN1C(CC(=O)c2ccccc2)CCCC1CC(O)c1ccccc1.Cl (stereo not drawn) (library stock concentration (final ~1000-fold dilution): 10 mM),NF-kB SEAP reporter activity,RAW-Dual [3]; agonist: LPS (TLR4) 0.1 ug/mL,1.18
same,NF-kB SEAP reporter activity,RAW-Dual [3]; [4],0.669
same,NF-kB SEAP reporter activity,RAW-Dual [3]; [5],0.9
same,NF-kB SEAP reporter activity,RAW-Dual [3]; [6],1.15
O=C(O)CN(CC(=O)O)c1ccccc1OCCOc1ccccc1N(CC(=O)O)CC(=O)O,NF-kB SEAP reporter activity,RAW-Dual [2]; [9],0.994
same,NF-kB SEAP reporter activity,RAW-Dual [2]; [10],1.01
O=C(O)CN(CC(=O)O)c1ccccc1OCCOc1ccccc1N(CC(=O)O)CC(=O)O (library stock concentration (final ~1000-fold dilution): 10 mM),NF-kB SEAP reporter activity,RAW-Dual [3]; agonist: LPS (TLR4) 0.1 ug/mL,1
same,NF-kB SEAP reporter activity,RAW-Dual [3]; [4],0.989
same,NF-kB SEAP reporter activity,RAW-Dual [3]; [5],1.04
same,NF-kB SEAP reporter activity,RAW-Dual [3]; [6],0.872
CN1C2=C3N=c4ccccc4=C3CCN2C(=O)c2ccccc21.Cl,NF-kB SEAP reporter activity,RAW-Dual [2]; [9],0.969
same,NF-kB SEAP reporter activity,RAW-Dual [2]; [10],0.999
CN1C2=C3N=c4ccccc4=C3CCN2C(=O)c2ccccc21.Cl (library stock concentration (final ~1000-fold dilution): 10 mM),NF-kB SEAP reporter activity,RAW-Dual [3]; agonist: LPS (TLR4) 0.1 ug/mL,1.21
same,NF-kB SEAP reporter activity,RAW-Dual [3]; [4],0.594
same,NF-kB SEAP reporter activity,RAW-Dual [3]; [5],1.28
same,NF-kB SEAP reporter activity,RAW-Dual [3]; [6],1.1
CCS(=O)(=O)N1CC(CC#N)(n2cc(-c3ncnc4[nH]ccc34)cn2)C1 (library stock concentration (final ~1000-fold dilution): 10 mM),NF-kB SEAP reporter activity,RAW-Dual [3]; agonist: LPS (TLR4) 0.1 ug/mL,1.65 and 0.788
same,NF-kB SEAP reporter activity,RAW-Dual [3]; [4],1.96 and 2.12
same,NF-kB SEAP reporter activity,RAW-Dual [3]; [5],1.19 and 1.64
same,NF-kB SEAP reporter activity,RAW-Dual [3]; [6],1.77 and 2.42
N#CCC1(n2cc(-c3ncnc4[nH]ccc34)cn2)CN(C2CCN(C(=O)c3ccnc(C(F)(F)F)c3F)CC2)C1,NF-kB SEAP reporter activity,RAW-Dual [2]; [9],0.89
same,NF-kB SEAP reporter activity,RAW-Dual [2]; [10],0.922
N#CCC1(n2cc(-c3ncnc4[nH]ccc34)cn2)CN(C2CCN(C(=O)c3ccnc(C(F)(F)F)c3F)CC2)C1 (library stock concentration (final ~1000-fold dilution): 10 mM),NF-kB SEAP reporter activity,RAW-Dual [3]; agonist: LPS (TLR4) 0.1 ug/mL,0.591
same,NF-kB SEAP reporter activity,RAW-Dual [3]; [4],1.09
same,NF-kB SEAP reporter activity,RAW-Dual [3]; [5],1.11
same,NF-kB SEAP reporter activity,RAW-Dual [3]; [6],1.03
N#CCC(C1CCCC1)n1cc(-c2ncnc3[nH]ccc23)cn1 (stereo not drawn) (library stock concentration (final ~1000-fold dilution): 10 mM),NF-kB SEAP reporter activity,RAW-Dual [3]; agonist: LPS (TLR4) 0.1 ug/mL,0.995 and 0.96 and 0.998
same,NF-kB SEAP reporter activity,RAW-Dual [3]; [4],2.7 and 1.88 and 2.86
same,NF-kB SEAP reporter activity,RAW-Dual [3]; [5],1.81 and 1.49 and 1.69
same,NF-kB SEAP reporter activity,RAW-Dual [3]; [6],2.14 and 2.16 and 2.67
CC(C)(C)N.CCCC(NC(C)C(=O)N1C(C(=O)O)CC2CCCCC21)C(=O)OCC (stereo not drawn),NF-kB SEAP reporter activity,RAW-Dual [2]; [11],0.909
same,NF-kB SEAP reporter activity,RAW-Dual [2]; [12],1.04
CC(C)(C)N.CCCC(NC(C)C(=O)N1C(C(=O)O)CC2CCCCC21)C(=O)OCC (stereo not drawn) (library stock concentration (final ~1000-fold dilution): 10 mM water),NF-kB SEAP reporter activity,RAW-Dual [3]; agonist: LPS (TLR4) 0.1 ug/mL,1.05
same,NF-kB SEAP reporter activity,RAW-Dual [3]; [4],1.13
same,NF-kB SEAP reporter activity,RAW-Dual [3]; [5],1.17
same,NF-kB SEAP reporter activity,RAW-Dual [3]; [6],1.02
CC(C)(C)Cn1c(N)nc2ccc(-c3[nH]c(C(C)(C)C)nc3-c3ccc(F)cc3)nc21.CS(=O)(=O)O.CS(=O)(=O)O (library stock concentration (final ~1000-fold dilution): 10 mM water),NF-kB SEAP reporter activity,RAW-Dual [3]; agonist: LPS (TLR4) 0.1 ug/mL,1.03
same,NF-kB SEAP reporter activity,RAW-Dual [3]; [4],0.512
same,NF-kB SEAP reporter activity,RAW-Dual [3]; [5],0.242
same,NF-kB SEAP reporter activity,RAW-Dual [3]; [6],0.506
CC(C)(C)Cn1c(N)nc2ccc(-c3[nH]c(C(C)(C)C)nc3-c3ccc(F)cc3)nc21.CS(=O)(=O)O.CS(=O)(=O)O,NF-kB SEAP reporter activity,RAW-Dual [2]; [11],0.303
same,NF-kB SEAP reporter activity,RAW-Dual [2]; [12],0.892
C1=CCOCc2cc(ccc2OCCN2CCCC2)Nc2nccc(n2)-c2cccc(c2)COC1,NF-kB SEAP reporter activity,RAW-Dual [2]; [7],1.52
same,NF-kB SEAP reporter activity,RAW-Dual [2]; [8],0.838
C1=CCOCc2cc(ccc2OCCN2CCCC2)Nc2nccc(n2)-c2cccc(c2)COC1 (library stock concentration (final ~1000-fold dilution): 10 mM),NF-kB SEAP reporter activity,RAW-Dual [1]; agonist: LPS (TLR4) 0.1 ug/mL,0.498
same,NF-kB SEAP reporter activity,RAW-Dual [1]; [4],0.245
same,NF-kB SEAP reporter activity,RAW-Dual [1]; [5],0.176
same,NF-kB SEAP reporter activity,RAW-Dual [1]; [6],0.256
CC(C)n1cc(-c2ccc3c(c2)N(C)CC3)c2c(NS(=O)(=O)c3ccn(C)n3)ccnc21 (library stock concentration (final ~1000-fold dilution): 10 mM),NF-kB SEAP reporter activity,RAW-Dual [3]; agonist: LPS (TLR4) 0.1 ug/mL,1.25
same,NF-kB SEAP reporter activity,RAW-Dual [3]; [4],1.12
same,NF-kB SEAP reporter activity,RAW-Dual [3]; [5],1.14
same,NF-kB SEAP reporter activity,RAW-Dual [3]; [6],1.07
CC(C)n1cc(-c2ccc3c(c2)N(C)CC3)c2c(NS(=O)(=O)c3ccn(C)n3)ccnc21,NF-kB SEAP reporter activity,RAW-Dual [2]; [9],0.948
same,NF-kB SEAP reporter activity,RAW-Dual [2]; [10],1.02
